From US20130022590, “Compositions Comprising Zinc Finger Domains and Uses Therefor” (published 2013)

Target: T1, ZRANB2-F2 (Homo sapiens, UniProt O95218 O95218:65-95)
T1 chain: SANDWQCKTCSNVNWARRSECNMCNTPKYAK
Test: FP; about 4-fold to 8-fold stated in p392
Conditions: tags: GST fusion (FA); label: 5'-fluorescein; ssRNA
Procedure: Fluorescence Anisotropy titrations e.g., as shown in FIGS. 1D-F, 8 and 35, were carried out using standard protocols. In brief, 5′-Fluorescein-labeled RNA oligonucleotides were quantified by A₂₆₀, correcting for fluorescein absorbance by using A₄₉₃. For single-site experiments, the sequence […] (SEQ ID NO: 28), or single base mutants thereof, was used. For double-site experiments, two AGGUAA sites were separated by different length sequences as indicated, and the total oligonucleotide lengths were kept constant by the symmetrical addition of adenines to each end. […] Protein was titrated into this starting solution and anisotropy values measured on a Cary Eclipse fluorescence spectrophotometer fitted with manual polarizer and long-pass filters set to 475 and 515 nm for excitation and emission, respectively. […] Association constants were determined by nonlinear least squares regression analysis using a 1:1 binding model.
To determine whether changing arginine-82 (R82) would affect the binding preference of ZRANB2-F2 from GGU to GAU, the point mutation R82Q in ZNF 2 of ZRANB2 was made and the ability of both the wild type (W) protein and the R82Q mutant to bind to AGGUAA and AGAUAA was assessed by fluorescence anisotropy binding assays as described previously in Example 1.

Row | Sequence | binding signal [fold lower than AGGUAA]
1 | AGAUAA | ~4
